In the supplement of paper PMC10127200:
Structures can show the parent of a compound that is named as a salt.

What was measured:
Assay in all cases: Euclidean distance of Cell Painting phenotypic profile (signed KS, 77 features) to DMSO centroid (dimensionless distance); 5 or 10 uM (library dependent); higher = stronger phenotypic change vs DMSO (phenoactivity)
Conditions in all cases: 48 h
[1] = system: 786-O
Method in brief: (§1)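 Harmony extracted 77 features from 20X confocal images (9 fields/well) of stained cells, scoring each as a signed Kolmogorov-Smirnov statistic against same-plate vehicle wells. The cells, five cancer lines and a healthy fibroblast line, had received library compounds for 48 h at 10 or 5 uM depending on library, with 0.1% DMSO final. Phenoactivity is the Euclidean distance from each plate-position-corrected, correlation-weighted, top-dose replicate-averaged profile to the median vehicle profile.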

[2] = system: A549
Method in brief: as §1

[3] = system: DU145
Method in brief: as §1

[4] = system: FB
Method in brief: as §1

[5] = system: HEPG2
Method in brief: as §1

[6] = system: OVCAR4
Method in brief: as §1

| SMILES | Euclidean distance [1] | Euclidean distance [2] | Euclidean distance [3] | Euclidean distance [4] | Euclidean distance [5] | Euclidean distance [6] |
| --- | --- | --- | --- | --- | --- | --- |
| Cc1ccc(/C=C2/C(=O)C3(C)CCC2C3(C)C)cc1 (configuration not stated) [4-Methylbenzylidene camphor] | 1.01 | 1.2 | 0.926 | 0.895 | 0.613 | 1.22 |
| COc1cccc2c1C(=O)c1c(O)c3c(c(O)c1C2=O)C[C@@](O)(C(=O)CO)C[C@@H]3O[C@H]1C[C@H](N)[C@H](O)[C@H](C)O1 [Doxorubicin (Adriamycin)] | 4.79 | 5.36 | 4.79 | 5.17 | 4.55 | 5 |
| CC(C)NC[C@@H](C(=O)N1CCN(c2ncnc3c2[C@H](C)C[C@H]3O)CC1)c1ccc(Cl)cc1 [Ipatasertib (GDC-0068)] | 2.48 | 2.97 | 2.12 | 2.49 | 1.13 | 2.11 |
| Cn1cnc(N)c2ncnc1-2 [3-Methyladenine] | 1.21 | 1.11 | 1.58 | 1.28 | 1.37 | 0.677 |
| CCCN1CCCC[C@H]1C(=O)Nc1c(C)cccc1C [Ropivacaine HCl] | 0.76 | 0.477 | 0.895 | 0.646 | 0.469 | 1.39 |
| O=c1[nH]c2ccccc2n1CCN1CCN(c2cccc(C(F)(F)F)c2)CC1 [Flibanserin] | 1.14 | 1.22 | 0.833 | 1.07 | 0.806 | 1.35 |
| Cc1ccc(C(C)C)c(O)c1 [Thymol] | 0.798 | 1.8 | 1.2 | 0.901 | 0.572 | 1.46 |
| CC(C)C[C@H](NC(=O)[C@H](CCc1ccccc1)NC(=O)CN1CCOCC1)C(=O)N[C@@H](Cc1ccccc1)C(=O)N[C@@H](CC(C)C)C(=O)[C@@]1(C)CO1 [Carfilzomib (PR-171)] | 5.78 | 4.54 | 5.77 | 0.729 | 4.79 | 5.41 |
| O=C(c1ccc(OCCN2CCCCC2)cc1)c1c(-c2ccc(O)cc2)sc2cc(O)ccc12 [Raloxifene] | 2.37 | 2.49 | 2.15 | 2.23 | 2.54 | 2.52 |
| Oc1ccc([C@H]2COc3cc(O)ccc3C2)cc1 [Equol] | 1.09 | 1.52 | 1.04 | 1.35 | 0.768 | 1.72 |
| CN(C)c1ccc2c(c1)Sc1cc(N(C)C)ccc1N2 [TRx0237 (LMTX) mesylate] | 2.79 | 3.35 | 2.69 | 3.38 | 2.95 | 2.88 |
| Cc1nc(NC(=O)N2CCC[C@H]2C(N)=O)sc1-c1ccnc(C(C)(C)C(F)(F)F)c1 [Alpelisib (BYL719)] | 1.4 | 1.45 | 1.3 | 2.29 | 1.09 | 2.02 |
| COc1ccc(-c2cc(=O)c3c(O)cc(O)cc3o2)cc1O [Diosmetin] | 2.12 | 1.03 | 0.892 | 1.37 | 1.25 | 1.26 |
| O=C1OC(OC(=O)c2cccnc2Nc2cccc(C(F)(F)F)c2)c2ccccc21 (configuration not stated) [Talniflumate] | 0.81 | 0.859 | 0.922 | 0.783 | 0.818 | 1 |
| CS(=O)(=O)Nc1ccc([N+](=O)[O-])cc1Oc1ccccc1 [Nimesulide] | 1.43 | 1.21 | 0.674 | 1.03 | 1.82 | 1.8 |
| CC[C@@H]([C@H](C)O)n1ncn(-c2ccc(N3CCN(c4ccc(OC[C@@H]5CO[C@@](Cn6cncn6)(c6ccc(F)cc6F)C5)cc4)CC3)cc2)c1=O [Posaconazole] | 3.81 | 2.06 | 2.09 | 2.3 | 1.43 | 1.21 |
| COc1cc2c(cc1OC)[C@@H](Cc1cc(OC)c(OC)c(OC)c1)[N+](C)(CCCOC(=O)CC/C=C/CCC(=O)OCCC[N+]1(C)CCc3cc(OC)c(OC)cc3[C@H]1Cc1cc(OC)c(OC)c(OC)c1)CC2 (some centres not stated) [Mivacurium chloride] | 0.861 | 1 | 0.929 | 1.3 | 0.442 | 1.25 |
| CN1C(C(=O)Nc2ccccn2)=C(O)c2sc(Cl)cc2S1(=O)=O [Lornoxicam] | 0.853 | 0.623 | 0.95 | 0.965 | 1 | 0.799 |
| COc1ccc(-c2cc(=O)c3c(OC)c(OC)c(OC)c(OC)c3o2)cc1OC [Nobiletin] | 0.695 | 0.706 | 1 | 0.95 | 1.47 | 0.897 |
| C=CC(=O)Nc1ccc2ncnc(Nc3ccc(OCc4cccc(F)c4)c(Cl)c3)c2c1 | 2.14 | 1.92 | 1.99 | 2.48 | 1.03 | 3.41 |
| COc1ccc(CN2CCN(C(c3ccc(F)cc3)c3ccc(F)cc3)CC2)c(OC)c1OC [Lomerizine HCl] | 0.896 | 1.09 | 0.808 | 1.17 | 1.31 | 0.83 |
| CN1CCc2c(c3ccccc3n2Cc2ccc(C(=O)NO)cc2)C1 [Tubastatin A HCl] | 0.602 | 0.832 | 0.783 | 1.34 | 0.601 | 0.657 |
